From PubChem BioAssay (NCATS) come the findings set out here.

The structures appear in SMILES notation. Values joined by “and” are separate entries in the source; they are usually repeats but may differ in a detail not shown here. Equal values may be shown once. Results filed as inconclusive are left out. A call without a number means that no potency is given here. Values without a mark were called inactive. Active and inactive are the calls of the source. Unless noted, calls come from the whole dose curve; as a rule, active = well fitted curve in the direction sought with a large enough effect; inconclusive = small, poorly fitted or top-dose-only effect, or another doubt; inactive = no such curve, though single readings can be large; an effect the other way counts as inactive or inconclusive.
Potency is the fitted concentration of half-maximal effect.

Chain of Cytochrome P450 2C9 (Homo sapiens) (P11712 whole entry, looked up): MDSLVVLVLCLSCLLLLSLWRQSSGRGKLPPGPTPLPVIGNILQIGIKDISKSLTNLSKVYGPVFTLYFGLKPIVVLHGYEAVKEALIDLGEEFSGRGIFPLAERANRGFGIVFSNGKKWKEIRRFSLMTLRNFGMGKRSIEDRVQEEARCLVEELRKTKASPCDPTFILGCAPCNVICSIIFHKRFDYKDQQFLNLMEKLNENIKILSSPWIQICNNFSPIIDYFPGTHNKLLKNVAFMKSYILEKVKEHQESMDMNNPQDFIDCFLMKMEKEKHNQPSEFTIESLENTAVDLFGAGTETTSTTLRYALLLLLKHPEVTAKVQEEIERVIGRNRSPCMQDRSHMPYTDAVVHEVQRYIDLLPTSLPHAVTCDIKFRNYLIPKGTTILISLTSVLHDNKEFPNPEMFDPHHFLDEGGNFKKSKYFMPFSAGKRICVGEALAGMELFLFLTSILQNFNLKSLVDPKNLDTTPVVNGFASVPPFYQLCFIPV

The first test has as its target Cytochrome P450 2C9 (Homo sapiens) (UniProt P11712). The experiment in a line: Cytochrome P450 family 2 subfamily C member 9 (CYP2C9) small molecule antagonists: luciferase biochemical (cell-free) qHTS assay (AID 1645842; active = well fitted curve in the direction sought with a large enough effect in the repeat runs; an effect the other way counts as inactive or inconclusive; note: nearly all actives have a fitted effect of over 55% in size). The following applies: P450-Glo CYP2C9 enzyme assay, luciferin luminescence; series mostly up to 57.4 µM. The procedure, abridged:
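P450-Glo CYP2C9 system: proluciferin substrate with enzyme in mix containing 0.4% BSA, 10 min at room temperature, then NADPH regeneration solution added and incubated 1 h at 37C. Detection reagent stopped reaction; luminescence read after 20 min as RLU.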
In general terms: Quantitative high-throughput screening tests each substance at several concentrations.
Consider `COc1cc(Nc2ncc3c(n2)-c2ccc(Cl)cc2C(c2c(F)cccc2OC)=NC3)ccc1C(=O)O`, for which the Potency result was “inactive”.
For the molecule `CC(C)(N)C(=O)N[C@H](COCc1ccccc1)C(=O)N1CCC2(CC1)CN(S(C)(=O)=O)c1ccccc12`, the Potency result was “inactive”.
`CNC(=O)c1ccccc1Sc1ccc2c(/C=C/c3ccccn3)n[nH]c2c1`: the Potency was 3.47 µM (active).
The same measure, in the same setting: in the case of `O=C(NOC[C@H](O)CO)c1ccc(F)c(F)c1Nc1ccc(I)cc1F` it was 16.9 µM (active); in that of `O=c1n(CCCN2CCN(c3cccc(Cl)c3)CC2)nc2ccccn12`, “inactive”.

For a further test, the target named is Papain (Carica papaya) (UniProt P00784). The experiment in a line: Primary qHTS assay for inhibitors of the protease papain (AID 1645873).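 Note: papain turnover of Z-FR-AMC read as the AMC fluorescence gain over 10 min.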 The following applies: papain Z-FR-AMC cleavage, AMC fluorescence; series mostly up to 49.8 µM.
Chain of Papain (Carica papaya) (P00784 whole entry, looked up): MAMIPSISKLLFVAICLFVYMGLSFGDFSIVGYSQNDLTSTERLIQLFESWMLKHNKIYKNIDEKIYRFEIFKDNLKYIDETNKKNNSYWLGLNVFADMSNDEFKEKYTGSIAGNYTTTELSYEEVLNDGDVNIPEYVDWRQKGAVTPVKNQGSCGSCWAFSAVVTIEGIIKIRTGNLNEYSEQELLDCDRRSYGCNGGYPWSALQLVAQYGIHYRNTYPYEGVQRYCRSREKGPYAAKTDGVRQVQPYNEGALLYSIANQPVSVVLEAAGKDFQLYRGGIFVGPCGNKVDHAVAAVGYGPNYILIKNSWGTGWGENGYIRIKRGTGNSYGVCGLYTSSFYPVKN
As to `Cc1cn[nH]c1`, the Potency entry was “inactive”.
Same read-out and setting: the entry for `O=NN(CCCl)C(=O)NCCCl` is “inactive”.
Still for that read-out and setting: the entry for `CC(C)C[C@H](NC(=O)[C@@H](O)[C@H](N)Cc1ccccc1)C(=O)O` is “inactive”; for `CCC(C)N(C)C(=O)c1cc2ccccc2c(-c2ccccc2Cl)n1` (configuration not stated) it is “inactive”.
As for `CCCCNc1cc(C(=O)O)cc(S(N)(=O)=O)c1Oc1ccccc1`, the Potency is 20 µM (active).
On the same count and under the same terms, in the case of `CN1CCN(CCCN2c3ccccc3Sc3ccc(C(F)(F)F)cc32)CC1` it was “inactive”; in that of `NS(=O)(=O)c1cc2c(cc1Cl)NC=NS2(=O)=O`, “inactive”.
With `O=C(Nc1nc2ccccc2n1CCN1CCOCC1)c1cccc([N+](=O)[O-])c1`, the Potency entry is “inactive”.
As to `O=C(O)CCc1ccc(NCc2cccc(Oc3ccccc3)c2)cc1`, the Potency entry is “inactive”.
For `NCCCC(N)(C(=O)O)C(F)F` (configuration not stated), the Potency entry was “inactive”.
For the molecule `O=C(O)COCCN1CCN(C(c2ccccc2)c2ccc(Cl)cc2)CC1` (configuration not stated), the Potency entry is “inactive”.
As for `CCOC(=O)N1CCC(=C2c3ccc(Cl)cc3CCc3cccnc32)CC1`, the Potency result is “inactive”.
As to `Cc1cccc(-c2[nH]c(C(C)(C)C)nc2-c2ccc3nccnc3c2)n1`, the Potency entry is “inactive”.
On to `Cc1cc2c(C(C)C)c(O)c(O)c(C=O)c2c(O)c1-c1c(C)cc2c(C(C)C)c(O)c(O)c(C=O)c2c1O`, for which the Potency is 12.6 µM (active).

Tested on in another test: not listed separately
As to the kind of experiment: Primary qHTS for inhibitors of nuclear receptor binding SET domain protein 2 (NSD2) in an isogenic RCH-ACV NSD2 p.E1099K mutant (9B) (AID 1645876). Note: nearly all actives have a fitted effect of over 70% in size. The conditions noted are these: RCH-ACV (leukaemia line) NSD2 E1099K (9B) viability, CellTiter-Glo, 72 h; series mostly up to 44.9 µM.
Regarding `Cc1cn[nH]c1`, the Potency result is “inactive”.
For the molecule `O=NN(CCCl)C(=O)NCCCl`, the Potency entry was “inactive”.
In the case of `NC(=O)c1ccc(-c2nc(-c3ccc4c(c3)OCCO4)c(-c3ccccn3)[nH]2)cc1`, the Potency entry is “inactive”.
The same measure, in the same setting: in the case of `CS(=O)(=O)Oc1ccc2c(NC(N)=O)c(C(=O)c3ccc(Cl)cc3Cl)oc2c1` it was “inactive”.
Consider `COc1cc(Nc2ncc3c(n2)-c2ccc(Cl)cc2C(c2c(F)cccc2OC)=NC3)ccc1C(=O)O`, for which the Potency is 115 nM (active) and 20.5 nM (active) and 66.1 nM (active).
Consider `CNC(=O)c1ccc(N2C(=S)N(c3ccc(C#N)c(C(F)(F)F)c3)C(=O)C2(C)C)cc1F`, for which the Potency entry is “inactive”.
Take `Nc1nc2[nH]cc(CCc3ccc(C(=O)N[C@@H](CCC(=O)O)C(=O)O)cc3)c2c(=O)[nH]1`: the Potency was 0.296 µM (active).
Turning to `CC(C)(N)C(=O)N[C@H](COCc1ccccc1)C(=O)N1CCC2(CC1)CN(S(C)(=O)=O)c1ccccc12`, the Potency is 16.3 µM (active) and 26.3 µM (active).
With `CC(C)C[C@H](NC(=O)[C@@H](O)[C@H](N)Cc1ccccc1)C(=O)O`, the Potency result is “inactive”.
Take `CN([C@@H](Cc1ccc(OS(=O)(=O)c2cccc3cnccc23)cc1)C(=O)N1CCN(c2ccccc2)CC1)S(=O)(=O)c1cccc2cnccc12`: the activity change, negative = viability loss is 7.52% [at 4.96 µM].
Take `CC(C)(C)OC(=O)CN(Cc1ccc(Cl)cc1)Cc1ccc([N+](=O)[O-])s1`: the Potency entry was “inactive”.
In the case of `CCCCNc1cc(C(=O)O)cc(S(N)(=O)=O)c1Oc1ccccc1`, the Potency entry was “inactive”.
On to `CN1CCN(CCCN2c3ccccc3Sc3ccc(C(F)(F)F)cc32)CC1`, for which the Potency is 18.8 µM (active) and 16.6 µM (active).
Turning to `Cc1cc([C@@H](C)Nc2ccccc2C(=O)O)c2nc(N3CCOCC3)cc(=O)n2c1`, the Potency was 2.24 µM (active) and 1.86 µM (active).
For `NS(=O)(=O)c1cc2c(cc1Cl)NC=NS2(=O)=O`, the Potency result is “inactive”.
The same measure, in the same setting: in the case of `CNC(=O)c1ccccc1Sc1ccc2c(/C=C/c3ccccn3)n[nH]c2c1` it was 750 nM (active) and 916 nM (active) and 4.17 µM (active); in that of `CCN(CC)CCCC(C)Nc1ccnc2cc(Cl)ccc12` (configuration not stated), “inactive”; in that of `C[C@H](NC(=O)Cc1cc(F)cc(F)c1)C(=O)N[C@@H]1C(=O)N(C)c2ccccc2-c2ccccc21`, “inactive”.
Regarding `CCN(c1ccccc1)c1cc(NC)[n+](C)c(C)n1`, the Potency entry is “inactive”.
`O=C(Nc1nc2ccccc2n1CCN1CCOCC1)c1cccc([N+](=O)[O-])c1`: the Potency result was “inactive”.
The same measure, in the same setting: the entry for `Nc1nccc(-c2ccc3noc(-c4ccc(Cl)cc4)c3c2)n1` is “inactive”; for `O=C(O)CCc1ccc(NCc2cccc(Oc3ccccc3)c2)cc1` it is “inactive”; for `COc1cc(F)c(F)c(Nc2ccc(I)cc2F)c1NS(=O)(=O)C1(C[C@H](O)CO)CC1` it is 18.3 µM (active) and 20.9 µM (active).
For `CN(C)c1ccc(C2Nc3ccc4ccccc4c3C3=C2C(=O)CC(C)(C)C3)cc1Br` (configuration not stated), the Potency result was “inactive”.
For the molecule `Cc1c(CCOc2ccc(C(=O)O)cc2)c2cc(Cl)ccc2n1C(c1ccccc1)c1ccccc1`, the Potency entry is “inactive”.
`O=C(NOC[C@H](O)CO)c1ccc(F)c(F)c1Nc1ccc(I)cc1F`: the Potency entry is “inactive”.
With `NCCCC(N)(C(=O)O)C(F)F` (configuration not stated), the Potency result was “inactive”.
Consider `CCn1c(-c2nonc2N)nc2c(C#CC(C)(C)O)ncc(OC[C@H]3CCCNC3)c21`, for which the Potency is 1.32 µM (active).
Take `COCCNCCCn1c(C(=O)CF)c(-c2ccc(C)cc2)c2c(N)ncnc21`: the Potency is 18.6 µM (active).
For the molecule `O=C(Nc1ccc(F)c(C(F)(F)F)c1)Nc1nnc(-c2ccncc2)s1`, the Potency result is “inactive”.
With `Cc1cccc(-c2[nH]c(C(C)(C)C)nc2-c2ccc3nccnc3c2)n1`, the Potency is 13.2 µM (active) and 5.8 µM (active).
Regarding `Cc1cc2c(C(C)C)c(O)c(O)c(C=O)c2c(O)c1-c1c(C)cc2c(C(C)C)c(O)c(O)c(C=O)c2c1O`, the Potency is 10.5 µM (active).
In the case of `Cc1cc2c(F)c(Oc3ncnn4cc(OC[C@@H](C)O)c(C)c34)ccc2[nH]1`, the Potency was 2.63 µM (active).
